This is an account of results in PubChem BioAssay (NCI).

The panel holds about 83,000 compounds, 20% with a hit somewhere; the sample as a whole holds those more often.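 Cell lines were cultured in 96-well plates, exposed to a single compound concentration, and assessed for percent growth 48 hours later.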 Values without a mark were called inactive. The source made the active and inactive calls. The calls were made as follows: active = growth percent below 10; inactive = the rest.

Some test systems named below: NCI-H23 lung; NCI-H226 lung; NCI-H322M lung; HOP-62 NSCLC; NCI-H460 lung; HOP-92 NSCLC; NCI-H522 lung; A549/ATCC NSCLC; 786-0 renal; COLO 205 colon; DU-145 prostate; K-562 leukemia; MALME-3M melanoma; MDA-MB-231 breast; SF-268 CNS; SF-295 CNS; SF-539 CNS; UACC-257 melanoma; M14 melanoma.
Common to all, as to test: NCI-60 one-dose screen, 48 h (100 = growth as untreated, 0 = no growth, -100 = all killed)
Common to all, as to settings: 10 µM unless noted

`O=C(Nc1nc2ccc(C(=O)N3CCN(c4ccc(Cl)c(Cl)c4)CC3)cc2s1)c1ccc(NCCc2ccccc2)c([N+](=O)[O-])c1`: the growth in the experiment with NCI-H23 lung is 93.3%; in the experiment on NCI-H226 lung it was 87.8%; in the experiment with NCI-H322M lung, 95.5%; with HOP-62 NSCLC, 96.6%; in the experiment on NCI-H460 lung, 110%; with HOP-92 NSCLC, 91.7%. In addition, the growth in the experiment with NCI-H522 lung is 75.9%; in the experiment on A549/ATCC NSCLC, 97.9%; with 786-0 renal, 107%; with COLO 205 colon it was 108%; in the experiment on DU-145 prostate, 101%; in the experiment with K-562 leukemia it was 84.2%. In addition, the growth in the experiment with MALME-3M melanoma is 86.8%; in the experiment on MDA-MB-231 breast, 86.2%; in the experiment with SF-268 CNS, 97%; in the experiment on SF-295 CNS, 96.4%; with SF-539 CNS, 101%; with UACC-257 melanoma, 99.4%. Besides, the growth in the experiment on M14 melanoma is 98.5%.
Regarding `CC(=O)N1N=C(c2cccc(Nc3ccncc3)c2)CC1c1ccc2c(c1)OCO2` (configuration not stated), the growth in the experiment with NCI-H23 lung was 87.4%; in the experiment with NCI-H226 lung it was 94.6%; with NCI-H322M lung, 105%; with HOP-62 NSCLC, 89.4%; in the experiment on NCI-H460 lung, 101%; in the experiment on HOP-92 NSCLC, 72.1%. The growth with NCI-H522 lung was 96.5%; with A549/ATCC NSCLC, 93.9%; with 786-0 renal it was -93.4% (active); with COLO 205 colon it was 84.3%; in the experiment with DU-145 prostate, 104%; with K-562 leukemia it was 27.4%. The growth is 74.9% with MALME-3M melanoma; 86.9% in the experiment on MDA-MB-231 breast; 91.8% in the experiment on SF-268 CNS; 89.9% in the experiment with SF-295 CNS; 77.9% in the experiment on SF-539 CNS; 100% with UACC-257 melanoma. For the same molecule, in the experiment with M14 melanoma, the growth is -69.4% (active).
`CN1CCN(C(=O)OCc2nc3c(N4CCOCC4)nc(-c4ccccc4)nc3n2C)CC1`: the growth with NCI-H23 lung is -77.1% (active); in the experiment on NCI-H226 lung, -66.7% (active); in the experiment on NCI-H322M lung it was 58.2%; in the experiment with HOP-62 NSCLC it was 4.63% (active); in the experiment on NCI-H460 lung, -46.9% (active); in the experiment on HOP-92 NSCLC it was -63.5% (active). The growth in the experiment with NCI-H522 lung is -35.3% (active); in the experiment on A549/ATCC NSCLC, 6.44% (active); with 786-0 renal it was -83.3% (active); in the experiment with COLO 205 colon, -53% (active); with DU-145 prostate, -83.5% (active); in the experiment on K-562 leukemia, 2.72% (active). In addition, the growth in the experiment on MALME-3M melanoma is -93.9% (active); with MDA-MB-231 breast it was -86.2% (active); in the experiment on SF-268 CNS, -50.2% (active); in the experiment with SF-295 CNS, 47.9%; in the experiment with SF-539 CNS, -99.6% (active); with UACC-257 melanoma, -49.5% (active). Also, the growth in the experiment on M14 melanoma was -73.5% (active).
Take `COc1ccc(C2CC(c3cccc(Nc4ccncc4)c3)=NN2c2cc(Cl)cc(Cl)c2)cc1` (configuration not stated): the growth was 80.2% with NCI-H23 lung; 87.6% with NCI-H226 lung; 75.9% in the experiment on NCI-H322M lung; 25.1% in the experiment on HOP-62 NSCLC; -77.6% (active) in the experiment with NCI-H460 lung; 54.9% with HOP-92 NSCLC. In addition, the growth with NCI-H522 lung is 4.77% (active); in the experiment on A549/ATCC NSCLC, 26.5%; with 786-0 renal it was 99.2%; in the experiment with COLO 205 colon, -55.1% (active); in the experiment on DU-145 prostate, 13.3%; in the experiment with K-562 leukemia, 0.631% (active). For the same molecule, the growth with MALME-3M melanoma was -40.6% (active); in the experiment on MDA-MB-231 breast it was 44.7%; in the experiment on SF-268 CNS, 66.3%; with SF-295 CNS, 72.4%; in the experiment with SF-539 CNS, 78%; in the experiment on UACC-257 melanoma, 62%. In addition, in the experiment with M14 melanoma, the growth is 97%.
`CCCCCCCCCCCCCCCC(=O)OC[C@@]1(O)C[C@@]23CC[C@@H]4C(C)(C)[C@H](O)CC[C@@]4(C)[C@@H]2CC[C@H]1C3`: the growth in the experiment with NCI-H23 lung was 98%; in the experiment on NCI-H226 lung, 99.2%; in the experiment on NCI-H322M lung it was 114%; in the experiment with HOP-62 NSCLC, 101%; in the experiment on NCI-H460 lung, 107%; in the experiment with HOP-92 NSCLC, 113%. Also, the growth with NCI-H522 lung is 91.2%; in the experiment on A549/ATCC NSCLC it was 104%; in the experiment on 786-0 renal, 0.227% (active); with COLO 205 colon it was 115%; in the experiment on DU-145 prostate it was 108%; with K-562 leukemia it was 98%. Besides, the growth was 114% with MALME-3M melanoma; 110% with MDA-MB-231 breast; 101% in the experiment with SF-268 CNS; 112% in the experiment with SF-295 CNS; 97.8% in the experiment with SF-539 CNS; 110% with UACC-257 melanoma. In addition, the growth in the experiment with M14 melanoma was -30.4% (active).
On to `COc1ccc(C(=O)c2cc3c(N)c(C(=O)Nc4cccc(OC)c4)sc3nc2C)cc1`, for which the growth was 33.8% with NCI-H23 lung; 68% in the experiment on NCI-H226 lung; 58.7% in the experiment with NCI-H322M lung; 41.5% in the experiment on HOP-62 NSCLC; 7.07% (active) in the experiment on NCI-H460 lung; 85.3% in the experiment with HOP-92 NSCLC. The growth in the experiment with NCI-H522 lung is -16% (active); with A549/ATCC NSCLC it was 25.3%; in the experiment with 786-0 renal, 50.7%; with COLO 205 colon, -3.22% (active); with DU-145 prostate it was 16.2%; in the experiment on K-562 leukemia, 8.3% (active). Besides, the growth in the experiment on MALME-3M melanoma is 55.6%; with MDA-MB-231 breast it was 15.5%; with SF-268 CNS, 39%; in the experiment on SF-295 CNS, 24.2%; in the experiment on SF-539 CNS, -16.3% (active); in the experiment on UACC-257 melanoma, 71.3%. In addition, the growth in the experiment with M14 melanoma was 13.1%.
As for `COc1cc(/C=C2\C(=O)N(Cc3ccc(Cl)cc3)c3ccccc32)cc(OC)c1OC`, the growth in the experiment with NCI-H23 lung was 34.4%; in the experiment with NCI-H226 lung it was 46.7%; with NCI-H322M lung, 66.9%; in the experiment with HOP-62 NSCLC it was 55.9%; in the experiment on NCI-H460 lung, 25.2%; in the experiment on HOP-92 NSCLC, 44%. The growth with NCI-H522 lung is 11.4%; with A549/ATCC NSCLC it was 9.8% (active); in the experiment with 786-0 renal it was 32.7%; in the experiment on COLO 205 colon it was 48%; in the experiment on DU-145 prostate, -39.1% (active); with K-562 leukemia, 8.83% (active). The growth was 65.5% in the experiment with MALME-3M melanoma; 23.3% with MDA-MB-231 breast; 10.9% with SF-268 CNS; 40.9% in the experiment on SF-295 CNS; 23.3% in the experiment with SF-539 CNS; 21.9% with UACC-257 melanoma. For the same molecule, the growth with M14 melanoma was 37.7%.
In the case of `O=c1[nH]nc(-c2ccc(Cl)cc2)cc1Cc1cccc([N+](=O)[O-])c1`, the growth in the experiment with NCI-H23 lung was 104%; with NCI-H226 lung, 91.9%; in the experiment with NCI-H322M lung it was 119%; with HOP-62 NSCLC, 96.3%; in the experiment with NCI-H460 lung, 99.9%; in the experiment on HOP-92 NSCLC, 44.2%. In addition, the growth in the experiment with NCI-H522 lung is 90.6%; in the experiment with A549/ATCC NSCLC, 81.9%; in the experiment on 786-0 renal, 103%; in the experiment on COLO 205 colon, 101%; with DU-145 prostate, 98.7%; with K-562 leukemia it was 94.2%. The growth with MALME-3M melanoma is 119%; in the experiment on MDA-MB-231 breast it was 72.6%; with SF-268 CNS, 95.4%; in the experiment on SF-295 CNS, 92.4%; in the experiment on SF-539 CNS it was 98.5%; in the experiment on UACC-257 melanoma, 97%. The growth in the experiment on M14 melanoma was 107%.
